Results taken from the supplement of paper PMC10105736.
Values without a mark were called inactive.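 Rule for the calls: active = MAPPIT score above the 99th percentile of random reference set scores in the same batch; inactive = at or below it.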

Key:
Assay in all cases: MAPPIT interaction score (arbitrary units); higher = stronger binary interaction signal, active = hit call of the paper
Pex3 = settings: MAPPIT configuration: N-C
SsRbeta = settings: MAPPIT configuration: N-C; pair source set: screen_3
Pfdn1 = settings: MAPPIT configuration: N-N; pair source set: Curagen_high_conf
Pdha = settings: pair source set: Lit-BM-16
Pgd = settings: MAPPIT configuration: N-N; pair source set: DPIM
qua = settings: MAPPIT configuration: N-N; pair source set: DPIM
Pex14 = settings: MAPPIT configuration: N-C; pair source set: screen_3
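Note: HEK293T cells with Epo stimulation, STAT-responsive firefly luciferase reporter, fold induction versus unstimulated cells divided by the larger fold induction of two negative controls lacking either bait or prey.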

B1: hig (protein)
chain: MWSRQRMRHKPLWALISLTVLLLVLDKSNANTEPVETSTTSEPDASPGCRAPDVRFTIVKPEATTEQPLAKFETTQIYLPEDFTTADVEFVDSVPRHPNENHAAVINPYSLDLGDDHLHVGDAAASLVGDDDLGDEDEDHHGDPEDKRLNANRKQGKRRRAGSGRRRRIENENGQTGRGRGSRYKRHAILHDTEASPETDRWAGSKLAAEGDVYYVHIADILKSREPNRELKSKLHKLKMKARLNKCLAEGGKEKCTRLLKKKPKKKVVEKEQTLKKEKKFPKEEQSKEKVPENGQTPKEDELELDHPETAAAHHRRRGDSHAAELDQRDRSPRWRRRRSTEFKGDLGQLPPESGIGPEPEPLADQDLKDLQQYGNQSSSARVALLWQRVKRKSGKTTGALSRPKGGGDSSSKTTSRKDKGIYDEEAGYTPIHPDDPEFDEEEEEDEEVDILQQFTEVSEIRFPGEIGPMGDRRLCKIRCVKGKWVGPLCATNEEDDNGNVKFQPLYKSCHVNRIPSHLLLSYRNISVTPIPPNRGWRKTRLSKSTLLSNTEINVGWDLPHGHSLQARCQELGIYKLLGESRVLCSNGLWAPRMPSCVPTTVLTNYSEDSAPSIRIKIFNGSHSFEPSGVMAVPPHSTVLMDCMYPRVRGTPEWSWTSWYMQYSTGWSPAQEEKAVRYRLSIKNIENNDSGTFTCTSPRGLTNSIAVVVATSTCPQLTEPLAPLKLRLEGNKLGQRAHYECPEGFRLDGAWNATCLASGNWSSPTPTCHAIQCPRLELDDPHLSLIELNTSAWGRAVFKCQWGFKLTGPAQLDCEPSGVWSGPVPRCKVIQCVMPVAPLNGRIGGTSLSQRRLTVGALVTFSCNDGHSLVGESSIICTENGQWSHSPPFCKSQCPYPGDPPNGLIAPLKFNYDAGDYLSVQCRPGFVQSYEGPPERPKCQPDGRWSGPMPKCKSYEEV
What does the source list for B1?
MAPPIT interaction score (Pex3; pair source set: screen_3): 1.39; MAPPIT interaction score (SsRbeta): -0.0878

B2: Cpsf6 (protein)
chain: MADVVLDLYAEDLDKDFAGQAQDEFGGDGVDLYDDIGGPTESAASGGGGGGTPSADGAAGPGSGEPGERNSGGPNGVYHQSSGSLTPTMNRRYQLYVGNLTWWTTDQDIANSLRDIGVSDLQEVKFFENRANGQSKGFSVISLGSESSLRAVLDQLPKKEMHGQAPVVTYPSKQALTQFESLQKTRPVPPPQQNGPPRGPAPPSMGGGPMPTGHPGGPQGGGPPGHPPRGMNSIMQPGQYRPQHMSQVPQVGGPNSGPPRMQPPMHPQGGLMGNQQPPPRYPSAQGQWPGQRPGGPRPGPPNGPPQRPMFQGGPMGMPVRGPAGPDWRRPPMHGGFPPQGPPRGLPPAPGPGGPHGAPAPHVNPAFFNQPGGPAQHPGMGGPPHGAPGPQPGMNMPPQQGMNMTPQHGPPPQFAQHGPRGPWPPPQGKPPGPFPDPQQMGPQLTEVEFEEVMSRNRTVSSSAIARAVSDAAAGEYSSAIETLVTAISLIKQSKVAHDERCKILISSLQDTLHGIEAKSYNRRERSRSRERSHRSRQRRERSTSRYRERSRERERDRDRERERDGGSYRERSRSRERERQAPDHYRDDSRSVRPRKSPEPVVAEAAEAPSSKRYYEDRERYRSSDRERRDRDRDRDRERERDRDRREEHRSRH
B2 was tested. Which MAPPIT interaction score (Pfdn1) did it give?
Its MAPPIT interaction score is 0.767.

B3: Pdhb (protein)
chain: MLRTRLIQAASSAQRAFSTSQKALAAKQMTVRDALNSALDDELARDDRVFILGEEVAQYDGAYKVSRGLWKKYGDKRVIDTPITEMGFAGIAVGAAMAGLRPVCEFMTWNFSMQAIDHIINSAAKTFYMSAGAVNVPIVFRGPNGAASGVAAQHSQCFAAWYAHCPGLKVLSPYDAEDARGLLKSAIRDPDPVVFLENELVYGTAFPVADNVADKDFLVPIGKAKVMRPGKDITLVAHSKAVETSLLAAAELAKKGIEAEVINLRSIRPLDTATIFASVRKTHHLVTVENGWPQHGVGAEICARIMEDQTFFELDAPVWRCAGVDVPMPYAKTLEAHALPRVQDLVEATLKVLGGKVGKAAAANK
What does the source list for B3?
MAPPIT interaction score (Pdha; MAPPIT configuration: N-C): 0.121; MAPPIT interaction score (Pdha; MAPPIT configuration: N-N): 0.456; MAPPIT interaction score (Pgd): -0.835; MAPPIT interaction score (qua): -0.463

B4: CG42540 (protein)
chain: MPDSMMDMEHRDHQLHRQQQQSHHHQPPRLTASTSTFAPPAPAGSQSEERDRDRDRERDHHLHHHQSNNVASSPLPVTASIQLHQQQPQQQQQQQPLTQLQQPQLREREHHQQQQQQQQQMMQQPQQQQQMQQPQQQLPHSHHALMQQSQQQQAIHRAEARRADEEISDKASTCGKLLIFLSVALVIMTLPFSLFVCFKVVQEYERAVIFRLGRLMQGGAKGPGIFFILPCIDSYARVDLRTRTYDVPPQEVLTKDSVTVSVDAVVYYRVSNATVSIANVENAHHSTRLLAQTTLRNTMGTRHLHEILSERMTISGTMQVQLDEATDAWGIKVERVEIKDVRLPVQLQRAMAAEAEAAREARAKVIAAEGEQKASRALREASEVIGDSPAALQLRYLQTLNTISAEKNSTIVFPLPIDLITYFLKTNEATTQQNARAAAAAIGNTPPPLQLAPQQQMGQQQQPQYQQPQQQQQQYQPQQQQQQQQQQPQQQDQLYQQGQQISSAM
Which MAPPIT interaction score (Pex14) does the source give for B4 here?
Its MAPPIT interaction score is 2.47.

B5: heix (protein)
chain: MATSSQLLPNGNLSRNGKTKTEDGEEVEAVVGARAAGADAGVALTGRLTGHPSTSGTFMKLKTYLLALRPWSLSASLVPTLLGSALAYRSQWAEEFSLATFFLTAFTVVTVHCAGNVVNTYFDFIKGIDKQKADDRTLVDHILTKDEVVSLGAILYMAGCGGFVLLAVLSPAKMEHLALIYFGGLSSSFLYTGGIGFKYIALGDLVILILFGPISVLFAFMSQTGHLDWTTMGYAIPLALNTEAILHSNNTRDADNDRRAGIVTLAILIGRTASHVLYAMLLFAPYSLFFIFGLKYSLWFLLPLVTLPQAFQIEKRFRNEQTMHLVPRQTAKLNFFFGILYVVACCCAHQLPTFGLRRN
How did the MAPPIT interaction score (Pex3; pair source set: screen_4) turn out when B5 was run?
Its MAPPIT interaction score is -0.663.
